Values without a mark were called inactive.
Tests used:
Experiment in all cases: log2 ratio of Biotin-Ahx-Ub-VS probe labelling (fragment/DMSO); higher = less target engagement (more negative = stronger competition), active = hit call of the paper (q ≤ 0.05, log2 ratio ≤ -1)
Details in all cases: compound concentration: 200 uM; treatment time: 3 h
ALG13 = biological target: T1, ALG13 (UniProt Q9NP73)
T1 sequence (whole entry): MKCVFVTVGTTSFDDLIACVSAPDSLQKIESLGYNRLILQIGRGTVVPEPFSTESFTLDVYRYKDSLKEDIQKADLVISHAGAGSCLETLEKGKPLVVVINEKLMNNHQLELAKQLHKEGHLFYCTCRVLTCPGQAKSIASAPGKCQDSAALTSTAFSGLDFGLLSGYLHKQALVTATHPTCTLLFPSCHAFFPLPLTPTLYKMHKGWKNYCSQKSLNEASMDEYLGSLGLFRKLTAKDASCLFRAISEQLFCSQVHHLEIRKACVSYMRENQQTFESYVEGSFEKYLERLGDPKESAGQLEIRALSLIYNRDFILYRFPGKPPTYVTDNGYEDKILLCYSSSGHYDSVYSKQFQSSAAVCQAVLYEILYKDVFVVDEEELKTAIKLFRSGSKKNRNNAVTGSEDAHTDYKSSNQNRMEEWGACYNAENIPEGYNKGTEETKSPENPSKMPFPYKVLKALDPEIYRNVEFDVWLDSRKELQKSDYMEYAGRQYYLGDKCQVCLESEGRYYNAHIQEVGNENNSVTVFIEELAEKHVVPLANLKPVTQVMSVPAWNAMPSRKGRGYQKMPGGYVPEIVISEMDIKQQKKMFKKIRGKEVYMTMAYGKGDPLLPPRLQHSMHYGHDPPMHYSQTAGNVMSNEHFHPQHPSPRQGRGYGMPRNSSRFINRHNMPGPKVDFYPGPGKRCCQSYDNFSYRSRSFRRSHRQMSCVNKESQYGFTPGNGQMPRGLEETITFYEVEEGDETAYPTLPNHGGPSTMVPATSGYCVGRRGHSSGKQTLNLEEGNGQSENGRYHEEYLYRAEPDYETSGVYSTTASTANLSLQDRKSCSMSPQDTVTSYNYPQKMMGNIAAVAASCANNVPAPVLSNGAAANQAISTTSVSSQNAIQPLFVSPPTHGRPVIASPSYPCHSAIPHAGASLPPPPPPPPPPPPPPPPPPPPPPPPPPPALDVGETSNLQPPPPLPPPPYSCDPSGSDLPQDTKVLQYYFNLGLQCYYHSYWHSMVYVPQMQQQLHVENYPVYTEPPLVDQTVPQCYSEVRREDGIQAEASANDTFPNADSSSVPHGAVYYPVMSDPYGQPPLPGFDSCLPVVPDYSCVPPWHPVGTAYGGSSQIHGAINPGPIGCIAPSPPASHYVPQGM
In short: (§1)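 Fragment (200 µM) or vehicle was incubated for 3 h with triplicate HEK293T lysate samples of 495 µg, which were then treated with Biotin-Ahx-Ub-VS at 0.5 µM final for 1 h. Labelled DUBs were enriched on NeutrAvidin, digested with LysC and trypsin, and analysed by diaPASEF LC-MS/MS. Values are average log2 fragment/vehicle ratios from an unpaired t-test on global-median-normalised Spectronaut label-free quantities, using proteins with ≥2 unique peptides.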

ATXN3 = ATXN3 (UniProt P54252)
Sequence of ATXN3 (P54252 whole entry): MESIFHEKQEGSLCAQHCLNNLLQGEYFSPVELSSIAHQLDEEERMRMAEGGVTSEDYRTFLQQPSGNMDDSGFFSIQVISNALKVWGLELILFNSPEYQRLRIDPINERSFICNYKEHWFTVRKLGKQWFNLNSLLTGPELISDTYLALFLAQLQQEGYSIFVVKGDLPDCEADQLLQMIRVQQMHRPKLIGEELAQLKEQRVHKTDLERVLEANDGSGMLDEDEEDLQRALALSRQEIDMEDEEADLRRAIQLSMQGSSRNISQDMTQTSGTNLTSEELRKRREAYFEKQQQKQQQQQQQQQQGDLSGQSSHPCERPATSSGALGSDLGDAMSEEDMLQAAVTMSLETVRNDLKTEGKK
In short: as §1

BAP1 = biological target: T2, BAP1 (UniProt Q92560)
T2 sequence (whole entry): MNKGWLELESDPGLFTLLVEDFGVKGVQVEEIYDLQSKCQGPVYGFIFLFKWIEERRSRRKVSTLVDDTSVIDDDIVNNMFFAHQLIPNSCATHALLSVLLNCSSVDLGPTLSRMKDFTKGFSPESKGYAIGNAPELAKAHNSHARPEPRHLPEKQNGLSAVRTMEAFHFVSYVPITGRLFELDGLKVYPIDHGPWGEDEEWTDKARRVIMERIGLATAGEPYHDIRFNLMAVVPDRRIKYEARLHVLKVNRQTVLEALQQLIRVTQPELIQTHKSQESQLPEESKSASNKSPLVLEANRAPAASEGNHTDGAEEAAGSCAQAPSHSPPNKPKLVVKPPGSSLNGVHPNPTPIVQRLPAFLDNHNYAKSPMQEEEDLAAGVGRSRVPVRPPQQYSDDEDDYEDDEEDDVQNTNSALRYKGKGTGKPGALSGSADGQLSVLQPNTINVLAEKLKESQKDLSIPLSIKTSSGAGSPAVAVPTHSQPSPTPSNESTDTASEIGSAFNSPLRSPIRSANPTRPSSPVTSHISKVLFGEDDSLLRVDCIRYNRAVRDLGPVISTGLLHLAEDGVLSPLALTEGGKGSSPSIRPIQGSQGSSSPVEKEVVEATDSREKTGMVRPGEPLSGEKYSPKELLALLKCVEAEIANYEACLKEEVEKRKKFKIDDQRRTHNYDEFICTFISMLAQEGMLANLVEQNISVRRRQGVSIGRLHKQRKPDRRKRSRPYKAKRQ
In short: as §1

EIF3F = EIF3F (UniProt O00303)
Sequence of EIF3F (O00303 whole entry): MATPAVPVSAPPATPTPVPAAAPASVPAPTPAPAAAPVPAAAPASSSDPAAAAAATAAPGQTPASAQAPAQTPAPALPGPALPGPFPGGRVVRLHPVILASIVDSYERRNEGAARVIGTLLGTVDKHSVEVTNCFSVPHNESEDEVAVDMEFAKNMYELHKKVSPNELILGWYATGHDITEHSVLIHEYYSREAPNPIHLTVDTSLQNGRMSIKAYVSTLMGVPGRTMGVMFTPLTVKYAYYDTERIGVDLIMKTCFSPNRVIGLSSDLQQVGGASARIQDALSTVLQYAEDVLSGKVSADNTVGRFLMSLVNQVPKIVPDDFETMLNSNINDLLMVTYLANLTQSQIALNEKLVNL
In short: as §1

EIF3H = EIF3H (UniProt O15372)
Sequence of EIF3H (O15372 whole entry): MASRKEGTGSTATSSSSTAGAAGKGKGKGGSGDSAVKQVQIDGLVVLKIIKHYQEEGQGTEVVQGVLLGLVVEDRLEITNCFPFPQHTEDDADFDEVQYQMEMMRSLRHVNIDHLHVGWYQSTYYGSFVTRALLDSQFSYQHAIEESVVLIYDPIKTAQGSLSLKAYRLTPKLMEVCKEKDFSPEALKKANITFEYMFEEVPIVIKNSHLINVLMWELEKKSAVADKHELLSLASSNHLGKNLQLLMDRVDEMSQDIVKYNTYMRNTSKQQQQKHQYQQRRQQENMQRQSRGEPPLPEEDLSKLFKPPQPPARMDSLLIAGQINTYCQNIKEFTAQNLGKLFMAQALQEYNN
In short: as §1

FAM105A = biological target: T3, FAM105A (UniProt Q9NUU6)
T3 sequence (whole entry): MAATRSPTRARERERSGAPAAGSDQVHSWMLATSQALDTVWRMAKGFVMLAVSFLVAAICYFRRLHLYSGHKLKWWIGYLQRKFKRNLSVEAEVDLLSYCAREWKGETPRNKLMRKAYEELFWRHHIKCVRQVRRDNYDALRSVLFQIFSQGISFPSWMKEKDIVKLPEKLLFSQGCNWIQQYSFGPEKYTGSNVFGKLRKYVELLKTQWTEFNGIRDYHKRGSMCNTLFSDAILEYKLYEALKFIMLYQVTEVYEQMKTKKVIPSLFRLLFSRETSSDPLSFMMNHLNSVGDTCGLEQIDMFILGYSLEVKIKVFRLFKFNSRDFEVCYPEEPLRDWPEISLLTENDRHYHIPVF
In short: as §1

OTUB1 = OTUB1 (UniProt Q96FW1)
Sequence of OTUB1 (Q96FW1 whole entry): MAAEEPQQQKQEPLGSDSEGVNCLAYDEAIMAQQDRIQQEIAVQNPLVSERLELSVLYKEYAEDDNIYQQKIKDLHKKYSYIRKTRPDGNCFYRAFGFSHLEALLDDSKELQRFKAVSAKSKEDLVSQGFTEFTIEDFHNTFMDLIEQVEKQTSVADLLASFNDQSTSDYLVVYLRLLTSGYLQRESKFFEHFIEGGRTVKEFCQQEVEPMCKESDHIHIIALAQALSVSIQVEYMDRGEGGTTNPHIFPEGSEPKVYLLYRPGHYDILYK
In short: as §1

OTUD4 = biological target: T4, OTUD4 (UniProt Q01804)
T4 sequence (whole entry): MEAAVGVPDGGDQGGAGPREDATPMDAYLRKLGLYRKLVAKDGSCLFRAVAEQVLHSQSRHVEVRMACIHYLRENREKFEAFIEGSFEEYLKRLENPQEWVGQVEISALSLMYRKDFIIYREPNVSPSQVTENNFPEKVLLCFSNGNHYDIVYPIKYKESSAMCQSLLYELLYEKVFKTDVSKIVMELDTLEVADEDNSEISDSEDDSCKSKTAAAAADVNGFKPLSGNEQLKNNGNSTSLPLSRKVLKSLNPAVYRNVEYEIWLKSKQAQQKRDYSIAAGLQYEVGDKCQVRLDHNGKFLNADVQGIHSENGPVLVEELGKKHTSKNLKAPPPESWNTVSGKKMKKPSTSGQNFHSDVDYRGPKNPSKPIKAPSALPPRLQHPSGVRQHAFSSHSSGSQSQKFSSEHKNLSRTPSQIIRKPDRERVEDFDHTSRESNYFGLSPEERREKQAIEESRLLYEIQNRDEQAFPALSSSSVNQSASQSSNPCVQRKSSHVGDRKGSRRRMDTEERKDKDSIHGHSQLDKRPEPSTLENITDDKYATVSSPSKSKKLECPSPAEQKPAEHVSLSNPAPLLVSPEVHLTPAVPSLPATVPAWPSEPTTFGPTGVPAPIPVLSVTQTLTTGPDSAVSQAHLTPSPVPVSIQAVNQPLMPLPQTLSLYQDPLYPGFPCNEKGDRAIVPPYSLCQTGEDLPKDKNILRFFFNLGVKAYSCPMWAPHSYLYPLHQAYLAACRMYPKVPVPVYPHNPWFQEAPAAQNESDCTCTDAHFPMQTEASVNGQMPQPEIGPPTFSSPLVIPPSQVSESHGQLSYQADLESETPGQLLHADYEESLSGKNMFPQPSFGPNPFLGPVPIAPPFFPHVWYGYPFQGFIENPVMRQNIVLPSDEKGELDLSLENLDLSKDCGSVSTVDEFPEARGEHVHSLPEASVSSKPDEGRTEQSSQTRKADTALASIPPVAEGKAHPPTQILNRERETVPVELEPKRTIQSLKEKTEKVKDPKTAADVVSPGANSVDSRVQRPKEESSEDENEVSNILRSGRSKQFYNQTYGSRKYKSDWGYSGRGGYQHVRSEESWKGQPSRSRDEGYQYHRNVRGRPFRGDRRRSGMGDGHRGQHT
In short: as §1

OTUD5 = biological target: T5, OTUD5 (UniProt Q96G74)
T5 sequence (whole entry): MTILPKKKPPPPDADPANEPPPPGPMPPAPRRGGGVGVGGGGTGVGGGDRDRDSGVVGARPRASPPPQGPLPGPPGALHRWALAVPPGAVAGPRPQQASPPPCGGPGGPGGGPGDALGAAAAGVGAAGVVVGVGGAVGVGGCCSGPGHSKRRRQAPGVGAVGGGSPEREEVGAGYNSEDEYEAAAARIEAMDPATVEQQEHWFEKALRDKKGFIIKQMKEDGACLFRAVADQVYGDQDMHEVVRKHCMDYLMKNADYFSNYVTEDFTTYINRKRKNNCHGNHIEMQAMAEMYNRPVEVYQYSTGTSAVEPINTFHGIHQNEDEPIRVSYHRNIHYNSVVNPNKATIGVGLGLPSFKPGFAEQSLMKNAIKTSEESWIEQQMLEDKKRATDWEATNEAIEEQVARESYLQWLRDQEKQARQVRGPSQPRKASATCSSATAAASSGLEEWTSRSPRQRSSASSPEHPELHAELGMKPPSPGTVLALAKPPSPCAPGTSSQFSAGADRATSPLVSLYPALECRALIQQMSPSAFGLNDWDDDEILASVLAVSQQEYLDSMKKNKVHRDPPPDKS
In short: as §1

Cl.Cn1ncc2c1CCCC2NC(=O)CCl (centres undefined)
log2 ratio of Biotin-Ahx-Ub-VS probe labelling (ALG13): 0.35
log2 ratio of Biotin-Ahx-Ub-VS probe labelling (ATXN3): -0.16
log2 ratio of Biotin-Ahx-Ub-VS probe labelling (BAP1): -0.894
log2 ratio of Biotin-Ahx-Ub-VS probe labelling (EIF3F): -0.378
log2 ratio of Biotin-Ahx-Ub-VS probe labelling (EIF3H): 0.457
log2 ratio of Biotin-Ahx-Ub-VS probe labelling (FAM105A): 0.0219
log2 ratio of Biotin-Ahx-Ub-VS probe labelling (OTUB1): -0.186
log2 ratio of Biotin-Ahx-Ub-VS probe labelling (OTUD4): -1.75 (active)
log2 ratio of Biotin-Ahx-Ub-VS probe labelling (OTUD5): -0.0276

Source: the supplement of paper PMC11732987, “Enantioselective OTUD7B fragment discovery through chemoproteomics screening and high-throughput optimisation” (Communications Chemistry, 2025)
